Four compounds from PubChem BioAssay (EPA / NIEHS) can be followed below.

The structures appear in SMILES notation. Inconclusive results are not listed. Active and inactive are the calls of the source. Rule for the calls, unless noted: active = hit-call score of the fitted dose curve at least 0.9, where 1 is the maximum; inactive = score below 0.9.

Assay [1] in a line: ATG_CRE_CIS: Attagene CIS-FACTORIAL HepG2 Assay for human cAMP Responsive Element (CRE) binding protein 3 (AID 2282926). Particulars: HepG2 CRE cis-reporter, Attagene multiplexed mRNA; actives raise or lower the signal. The method, boiled down:
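HepG2 cells transiently transfected with a multiplexed reporter library (CRE-driven unit among them) were dosed for 24 h. Reporter mRNA was quantified by RT-PCR, fluorescent labelling, HpaI digestion and capillary electrophoresis, with bidirectional fitting against DMSO baseline.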

A short description of assay [2]: ATG_CMV_CIS: Attagene CIS-FACTORIAL HepG2 Assay for human CMV (Internal Marker) (AID 2282928).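 Note: endpoint acts as a background internal control marker rather than a target.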 Particulars: HepG2 CMV promoter reporter, transcription factor profiling; actives raise or lower the signal. The method, boiled down:
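HepG2 cells transiently transfected with multiple cis-regulated reporter units; 24 h compound exposure. Reporter mRNA quantified by RT-PCR, 6-FAM primer-extension labeling, HpaI digestion and capillary electrophoresis; bidirectional fitting against DMSO baseline.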

The target in assay [3] is Aryl hydrocarbon receptor (Homo sapiens) (UniProt P35869). The assay can be described thus: ATG_Ahr_CIS: Attagene CIS-FACTORIAL HepG2 Assay for human Aryl Hydrocarbon Receptor (Ahr) (AID 2282930). Particulars: HepG2 AhR cis-factorial reporter transcription; actives raise or lower the signal. The procedure, abridged:
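HepG2 cells transiently transfected with cis-element-driven multiplexed reporter transcription units; endogenous transcription factor activity measured as reporter mRNA 24 h after dosing. RT-PCR, 6-FAM labelling, HpaI digestion, capillary electrophoresis; bidirectional fitting versus DMSO baseline.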

Assay [4] can be described thus: ATG_BRE_CIS: Attagene CIS-FACTORIAL HepG2 Assay for human Bone Morphogenetic Protein (BMP) Response Element (BRE) (AID 2282933). Particulars: HepG2 BMP response element reporter, Attagene transcription factor profiling; actives raise or lower the signal. The method, boiled down:
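Multiplexed cis-reporter assay, HepG2, 24 h exposure. mRNA from reporter units quantified via RT-PCR/CE; DMSO baseline; bidirectional curve fit.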

Assay [5] can be described thus: ATG_Ets_CIS: Attagene CIS-FACTORIAL HepG2 Assay for human Erythroblast Transformation Specific (ETS) (AID 2282941). Particulars: HepG2 ETS cis-reporter transcription, actives raise or lower the signal. The procedure, abridged: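 HepG2 cells transiently transfected with cis-promoter reporter transcription units were dosed for 24 h; reporter mRNA was measured by RT-PCR, 6-FAM primer extension, HpaI digestion and capillary electrophoresis, with bidirectional fitting against DMSO baseline.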

Assay [6] addresses Hepatocyte nuclear factor 3-beta (Homo sapiens) (UniProt Q9Y261). The assay can be described thus: ATG_FoxA2_CIS: Attagene CIS-FACTORIAL HepG2 Assay for human Forkhead box A2 (FOXA2) (AID 2282942). Particulars: HepG2 cis-reporter transcription factor activity, 24 h; actives raise or lower the signal. The procedure, abridged:
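24 h dosing of HepG2 bearing cis-reporter constructs; mRNA readout by RT-PCR/CE fluorescence; bidirectional fit, DMSO baseline.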

Assay [7] is described as follows: ATG_GATA_CIS: Attagene CIS-FACTORIAL HepG2 Assay for human GATA Binding Protein (AID 2282944). Particulars: HepG2 GATA cis-element reporter, Attagene multiplex mRNA; actives raise or lower the signal. The method, boiled down:
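After transfecting HepG2 cells with multiple cis-regulated reporter units, chemicals are dosed for 24 h; isolated RNA undergoes RT-PCR and fluorescent labeling before capillary electrophoresis, with activity expressed against DMSO.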

In assay [8] the target is Hypoxia-inducible factor 1-alpha (Homo sapiens) (UniProt Q16665). In words: ATG_HIF1a_CIS: Attagene CIS-FACTORIAL HepG2 Assay for human Hypoxia Inducible Factor 1 (HIF1A) (AID 2282951). Particulars: HepG2 Attagene cis-factorial HIF1a reporter transcription; actives raise or lower the signal. The method, boiled down: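 After 24 h chemical exposure of reporter-transfected HepG2 cells, reporter cDNA was PCR-amplified, labelled by 6-FAM primer extension (2 min 95 C, 20 s 68 C, 10 min 72 C), HpaI-cut (2 h, 37 C) and analysed by CE.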
Chain of Hypoxia-inducible factor 1-alpha (Homo sapiens) (Q16665 whole entry, looked up): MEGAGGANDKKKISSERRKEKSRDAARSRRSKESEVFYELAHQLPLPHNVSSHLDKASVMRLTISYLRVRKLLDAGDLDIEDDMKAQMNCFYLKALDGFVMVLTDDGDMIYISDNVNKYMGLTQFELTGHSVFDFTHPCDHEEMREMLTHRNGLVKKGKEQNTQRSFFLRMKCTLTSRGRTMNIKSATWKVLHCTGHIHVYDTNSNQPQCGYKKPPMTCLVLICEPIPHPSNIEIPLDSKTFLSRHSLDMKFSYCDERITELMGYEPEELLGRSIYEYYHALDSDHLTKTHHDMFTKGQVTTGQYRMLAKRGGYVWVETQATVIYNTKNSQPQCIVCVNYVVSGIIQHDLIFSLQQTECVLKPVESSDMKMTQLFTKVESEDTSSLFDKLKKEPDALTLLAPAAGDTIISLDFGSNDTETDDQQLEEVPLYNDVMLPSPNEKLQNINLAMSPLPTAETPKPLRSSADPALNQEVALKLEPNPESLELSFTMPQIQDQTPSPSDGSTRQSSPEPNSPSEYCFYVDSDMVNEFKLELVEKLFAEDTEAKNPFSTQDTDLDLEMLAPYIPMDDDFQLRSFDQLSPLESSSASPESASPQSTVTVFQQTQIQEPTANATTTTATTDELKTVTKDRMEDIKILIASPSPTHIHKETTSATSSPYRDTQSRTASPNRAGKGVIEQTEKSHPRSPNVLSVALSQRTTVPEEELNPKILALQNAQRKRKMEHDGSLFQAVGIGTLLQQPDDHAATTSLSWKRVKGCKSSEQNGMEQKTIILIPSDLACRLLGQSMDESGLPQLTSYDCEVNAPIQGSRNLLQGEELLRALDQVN

For assay [9], the target named is Hepatocyte nuclear factor 6 (Homo sapiens) (UniProt Q9UBC0). In words: ATG_HNF6_CIS: Attagene CIS-FACTORIAL HepG2 Assay for human Hepatocyte Nuclear Factor 6 (HNF6) (AID 2282952). Particulars: HepG2 Attagene cis-factorial HNF6 reporter transcription; actives raise or lower the signal. The procedure, abridged:
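HepG2 cells transiently transfected with cis-element-driven multiple reporter transcription units, dosed 24 h; reporter mRNA quantified by RT-PCR, FAM primer extension, HpaI digestion and capillary electrophoresis; bidirectional fit versus DMSO baseline.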

The target of assay [10] is Heat shock factor protein 1 (Homo sapiens) (UniProt Q00613). In words: ATG_HSE_CIS: Attagene CIS-FACTORIAL HepG2 Assay for human Heat Shock Transcription Factor 1 (HSE) (AID 2282953). Particulars: HepG2 HSE cis-reporter, Attagene RNA transcription; actives raise or lower the signal. The procedure, abridged:
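Endogenous transcription factor activity captured via cis-promoter reporter units transfected into HepG2; treatment lasted 24 h. Fluorescence intensity of reporter fragments analysed with bidirectional curve fitting, DMSO baseline.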

Assay [11] is described as follows: ATG_MRE_CIS: Attagene CIS-FACTORIAL HepG2 Assay for human Metal Responsive Element (MRE) (AID 2282954). Particulars: HepG2 MRE cis-reporter transcription, Attagene multiplex; actives raise or lower the signal. The procedure, abridged: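 HepG2 cells transiently transfected with multiple cis-element reporter units measure endogenous MTF1-driven transcription. After 24 h compound exposure, reporter mRNA is quantified by RT-PCR with 6-FAM labelling, HpaI digestion and capillary electrophoresis; bidirectional fits versus DMSO.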

Assay [12] concerns the target Paired box protein Pax-6 (Homo sapiens) (UniProt P26367). The assay can be described thus: ATG_Pax6_CIS: Attagene CIS-FACTORIAL HepG2 Assay for human Paired Box 6 (PAX6) (AID 2282956). Particulars: HepG2 CIS-FACTORIAL PAX6 reporter transcription, RNA readout; actives raise or lower the signal. The procedure, abridged:
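HepG2 cells transiently transfected with multiplexed cis-promoter reporter units (endogenous TF activity) were dosed for 24 h. Reporter mRNA was quantified by RT-PCR, 6-FAM labeling, HpaI digestion and capillary electrophoresis; bidirectional fitting versus DMSO baseline.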

A short description of assay [13]: ATG_SREBP_CIS: Attagene CIS-FACTORIAL HepG2 Assay for human Sterol Regulatory Element Binding (SREBP) (AID 2282962). Particulars: HepG2 Attagene cis-factorial SREBP reporter, mRNA; actives raise or lower the signal. The procedure, abridged:
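HepG2 cells transiently transfected with multiplexed cis-element reporter units report endogenous transcription factor activity. After 24 h of chemical exposure, reporter mRNA was quantified by RT-PCR, 6-FAM labelling, HpaI digestion and capillary electrophoresis; bidirectional fits used DMSO as baseline.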

Assay [14] in a line: ATG_VDRE_CIS: Attagene CIS-FACTORIAL HepG2 Assay for human Vitamin D Receptor Element (VDRE) (AID 2282968). Particulars: HepG2 VDRE cis-reporter transcription, actives raise or lower the signal. The procedure, abridged: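 HepG2 cells transiently transfected with cis-element reporter units, dosed 24 h; reporter mRNA measured by RT-PCR, 6-FAM labeling, HpaI digestion and capillary electrophoresis. Activity fitted bidirectionally against DMSO baseline.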

The nature of assay [15]: ATG_NF_kB_CIS: Attagene CIS-FACTORIAL HepG2 Assay for human Nuclear Factor Kappa B (NF-kB) (AID 2282991). Particulars: HepG2 Attagene cis-factorial NF-kB reporter mRNA; actives raise or lower the signal. The procedure, abridged:
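Fluorescence of labelled RT-PCR products separated by capillary electrophoresis gives reporter mRNA levels from transfected HepG2 cells exposed 24 h; values are fitted in both directions relative to DMSO.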

Assay [16] can be described thus: ATG_NRF2_ARE_CIS: Attagene CIS-FACTORIAL HepG2 Assay for human Nuclear Factor Erythroid 2 Related Factor 2 (NFR2) response to Antioxidant Response Elements (ARE) (AID 2282992). Particulars: HepG2 Attagene ARE/NRF2 reporter, transcription factor activity; actives raise or lower the signal. The procedure, abridged: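 HepG2 cells transiently transfected with multiplexed cis-regulated reporter transcription units measure endogenous transcription factor activity. Reporter mRNA at 24 h is quantified by RT-PCR, fluorescent labelling and capillary electrophoresis, with bidirectional fitting relative to DMSO.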

In assay [17] the target is Cellular tumor antigen p53 (Homo sapiens) (UniProt P04637). In words: ATG_p53_CIS: Attagene CIS-FACTORIAL HepG2 Assay for human p53 Transcription Factor (AID 2282994). Particulars: HepG2 p53 cis-element reporter, Attagene mRNA; actives raise or lower the signal. The method, boiled down:
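HepG2 cells transiently transfected with multiplexed cis-regulated reporter transcription units read endogenous TF activity. After 24 h compound exposure, reporter mRNA was quantified by RT-PCR, fluorescent labelling, HpaI digestion and capillary electrophoresis; bidirectional fits versus DMSO baseline.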

Assay [18] can be described thus: ATG_XTT_Cytotoxicity: Cytotoxicity Assessment in the Attagene TRANS-FACTORIAL HepG2 Assay (AID 2283584; active = hit-call score of the fitted dose curve at least 0.9, where 1 is the maximum). The procedure, abridged: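 HepG2 human liver cells, transiently transfected with multiple GAL4-UAS reporter units, were dosed and read at 24 h by XTT as cell number. Loss of signal was fitted relative to DMSO negative control baseline.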
A short description of assay [19]: ATG_FoxO_CIS: Attagene CIS-FACTORIAL HepG2 Assay for human Forkhead box O (FoxO) (AID 2282943). Particulars: HepG2 Attagene cis-reporter, FoxO element, mRNA; actives raise or lower the signal. The method, boiled down: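 HepG2 cells transiently transfected with cis-promoter-driven multiple reporter transcription units; 24 h after chemical dosing, reporter mRNA quantified by RT-PCR, fluorescent primer extension, HpaI digestion and capillary electrophoresis. Bidirectional fitting versus DMSO baseline.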

Assay [20] in a line: ATG_AP_1_CIS: Attagene CIS-FACTORIAL HepG2 Assay for human Activator Protein 1 (AP-1) (AID 2282931). Particulars: HepG2 Attagene cis-factorial AP-1 reporter mRNA; actives raise or lower the signal. The method, boiled down:
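HepG2, transient cis-reporter transfection; 24 h; readout RT-PCR/CE fluorescence; DMSO baseline, gain and loss fitted.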

Chain of Paired box protein Pax-6 (Homo sapiens) (P26367 whole entry, looked up): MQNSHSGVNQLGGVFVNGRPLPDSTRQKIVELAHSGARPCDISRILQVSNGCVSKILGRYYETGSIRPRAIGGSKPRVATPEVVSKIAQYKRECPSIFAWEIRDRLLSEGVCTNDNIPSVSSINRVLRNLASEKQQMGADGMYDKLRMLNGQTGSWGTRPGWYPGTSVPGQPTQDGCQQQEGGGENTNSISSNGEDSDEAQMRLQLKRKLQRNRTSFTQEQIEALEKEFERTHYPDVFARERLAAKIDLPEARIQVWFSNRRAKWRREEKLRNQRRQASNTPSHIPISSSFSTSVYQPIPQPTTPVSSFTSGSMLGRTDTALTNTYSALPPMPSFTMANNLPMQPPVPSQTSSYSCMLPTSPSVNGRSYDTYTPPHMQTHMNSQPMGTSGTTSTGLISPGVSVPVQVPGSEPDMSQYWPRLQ
Chain of Cellular tumor antigen p53 (Homo sapiens) (P04637 whole entry, looked up): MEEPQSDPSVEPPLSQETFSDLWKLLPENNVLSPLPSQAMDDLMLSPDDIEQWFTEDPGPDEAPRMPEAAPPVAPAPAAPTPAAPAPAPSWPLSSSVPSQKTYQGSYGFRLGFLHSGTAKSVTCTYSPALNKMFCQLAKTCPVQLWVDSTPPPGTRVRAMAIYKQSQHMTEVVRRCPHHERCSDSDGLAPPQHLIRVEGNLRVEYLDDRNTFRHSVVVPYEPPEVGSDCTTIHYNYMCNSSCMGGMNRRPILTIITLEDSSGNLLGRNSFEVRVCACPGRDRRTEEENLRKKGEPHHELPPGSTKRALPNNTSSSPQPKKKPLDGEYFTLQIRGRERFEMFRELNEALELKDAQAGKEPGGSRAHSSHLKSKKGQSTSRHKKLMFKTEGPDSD
Chain of Heat shock factor protein 1 (Homo sapiens) (Q00613 whole entry, looked up, the tested form may be a part): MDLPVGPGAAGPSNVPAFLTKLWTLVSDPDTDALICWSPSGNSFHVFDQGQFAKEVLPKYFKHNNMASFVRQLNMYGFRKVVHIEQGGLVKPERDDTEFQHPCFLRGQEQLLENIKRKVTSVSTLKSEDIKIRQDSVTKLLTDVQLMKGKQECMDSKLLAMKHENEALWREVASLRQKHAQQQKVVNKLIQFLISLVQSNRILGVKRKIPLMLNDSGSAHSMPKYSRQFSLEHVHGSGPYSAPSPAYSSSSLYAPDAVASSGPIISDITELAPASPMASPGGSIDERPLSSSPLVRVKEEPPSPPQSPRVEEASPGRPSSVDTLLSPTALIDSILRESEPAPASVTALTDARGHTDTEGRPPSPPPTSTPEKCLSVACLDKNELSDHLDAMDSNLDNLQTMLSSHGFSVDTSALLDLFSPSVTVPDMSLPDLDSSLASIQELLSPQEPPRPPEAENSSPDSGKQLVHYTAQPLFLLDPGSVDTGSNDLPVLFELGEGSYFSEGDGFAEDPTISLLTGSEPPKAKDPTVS
Chain of Hepatocyte nuclear factor 3-beta (Homo sapiens) (Q9Y261 whole entry, looked up): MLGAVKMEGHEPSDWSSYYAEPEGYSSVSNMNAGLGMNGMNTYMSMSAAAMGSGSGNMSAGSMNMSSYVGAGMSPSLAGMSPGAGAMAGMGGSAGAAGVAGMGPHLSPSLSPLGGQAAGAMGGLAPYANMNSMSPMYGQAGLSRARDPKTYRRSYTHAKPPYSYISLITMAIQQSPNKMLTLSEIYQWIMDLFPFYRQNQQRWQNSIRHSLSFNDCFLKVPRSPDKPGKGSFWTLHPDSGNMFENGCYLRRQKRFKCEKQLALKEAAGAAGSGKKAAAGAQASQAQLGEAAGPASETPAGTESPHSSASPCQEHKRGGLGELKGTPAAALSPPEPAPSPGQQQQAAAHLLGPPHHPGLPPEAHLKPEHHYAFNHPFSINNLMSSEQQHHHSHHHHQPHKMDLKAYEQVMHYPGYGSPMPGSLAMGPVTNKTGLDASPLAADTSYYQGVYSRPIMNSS
Chain of Hepatocyte nuclear factor 6 (Homo sapiens) (Q9UBC0 whole entry, looked up): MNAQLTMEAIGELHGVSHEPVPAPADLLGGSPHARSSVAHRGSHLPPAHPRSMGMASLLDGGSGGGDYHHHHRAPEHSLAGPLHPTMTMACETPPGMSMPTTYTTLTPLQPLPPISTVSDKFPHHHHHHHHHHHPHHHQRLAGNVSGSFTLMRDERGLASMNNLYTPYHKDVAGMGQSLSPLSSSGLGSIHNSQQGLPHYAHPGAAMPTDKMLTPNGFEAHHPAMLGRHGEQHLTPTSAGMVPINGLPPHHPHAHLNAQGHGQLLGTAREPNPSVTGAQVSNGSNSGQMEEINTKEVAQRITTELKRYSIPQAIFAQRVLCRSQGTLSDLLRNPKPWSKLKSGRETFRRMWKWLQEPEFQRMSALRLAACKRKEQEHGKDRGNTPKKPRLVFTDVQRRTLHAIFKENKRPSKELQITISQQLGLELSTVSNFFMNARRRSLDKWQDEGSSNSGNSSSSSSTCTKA
Chain of Aryl hydrocarbon receptor (Homo sapiens) (P35869 whole entry, looked up): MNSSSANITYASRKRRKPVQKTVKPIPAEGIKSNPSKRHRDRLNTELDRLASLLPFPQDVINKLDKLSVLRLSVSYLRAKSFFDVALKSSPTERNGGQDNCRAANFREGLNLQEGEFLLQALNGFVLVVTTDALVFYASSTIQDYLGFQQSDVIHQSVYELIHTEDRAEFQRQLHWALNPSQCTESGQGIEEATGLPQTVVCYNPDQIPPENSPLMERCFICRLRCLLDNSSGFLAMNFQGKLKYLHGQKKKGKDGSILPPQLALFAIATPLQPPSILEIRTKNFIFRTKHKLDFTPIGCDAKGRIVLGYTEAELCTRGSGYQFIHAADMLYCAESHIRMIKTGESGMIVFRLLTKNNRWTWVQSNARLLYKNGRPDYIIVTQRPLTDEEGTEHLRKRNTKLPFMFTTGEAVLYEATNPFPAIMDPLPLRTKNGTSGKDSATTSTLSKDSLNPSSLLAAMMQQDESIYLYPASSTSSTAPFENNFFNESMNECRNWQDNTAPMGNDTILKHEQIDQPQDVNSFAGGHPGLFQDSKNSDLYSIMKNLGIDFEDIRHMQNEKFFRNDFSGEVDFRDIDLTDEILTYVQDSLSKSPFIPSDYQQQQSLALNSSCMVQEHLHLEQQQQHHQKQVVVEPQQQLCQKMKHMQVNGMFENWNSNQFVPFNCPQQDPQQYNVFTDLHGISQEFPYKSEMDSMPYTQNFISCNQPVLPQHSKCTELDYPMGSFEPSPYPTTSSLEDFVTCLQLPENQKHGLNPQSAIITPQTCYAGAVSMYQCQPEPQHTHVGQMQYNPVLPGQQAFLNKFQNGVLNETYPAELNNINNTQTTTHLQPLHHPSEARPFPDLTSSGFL

Usually AC50 stands for the concentration giving half of the maximal activity seen. For `O=C(NC(=O)c1c(F)cccc1F)Nc1ccc(Oc2ccc(C(F)(F)F)cc2Cl)cc1F`, the compound was classed as inactive in [1], in [4], in assay [5], in assay [6], in [7] and in assay [8]. Besides, the call in assay [9], in assay [10], in assay [11], in [12], in assay [13] and in assay [14] was inactive. Besides, the call in assay [15], in assay [17] and in assay [18] was inactive. For the same compound, the half-maximal activity concentration (AC50) in [2] is 4.11 µM (active); in assay [3], 8.23 µM (active); in assay [16] it was 34.5 µM (active).

`O=C(O)COc1ccccc1`: the compound was called inactive in assay [1], in assay [2], in [3], in assay [4], in assay [5] and in assay [19]. For the same compound, the call in assay [7], in assay [8], in assay [9], in assay [10], in [11] and in [12] was inactive. The call in assay [13], in [14], in assay [15], in assay [16], in assay [17] and in assay [18] was inactive.

On to `CCOP(=O)(OCC)OCC`, for which the outcome in assay [1], in assay [2], in [3], in [20], in assay [5] and in assay [6] was inactive. Moreover, the result in [19], in [7], in assay [8], in assay [9], in assay [10] and in assay [11] was inactive. Besides, the outcome in [12], in assay [14], in [16], in [17] and in [18] was inactive.

With `O=S(=O)(c1ccccc1)c1ccccc1`, the call in assay [1], in [2], in assay [3], in [20], in assay [6] and in [19] was inactive. Also, the outcome in assay [7], in assay [8], in [9], in assay [10], in [11] and in [12] was inactive. Further, the compound was called inactive in [13], in assay [16] and in assay [17]. Moreover, the AC50 in assay [14] is 31.4 µM (active).
